# Assay results taken from paper PMC7862700, “An all-to-all approach to the identification of sequence-specific readers for epigenetic DNA modifications on cytosine”.
# Key:
# Experiment in all cases: DAPPL (digital affinity profiling via proximity ligation, sequencing); 10 mM Tris-HCl pH 7.5, 50 mM NaCl, 1 mM DTT, 4% glycerol, room temperature, 30 min; GST-TFs on glutathione beads, 16-mer random dsDNA library, 0.1% formaldehyde crosslink after washing; high values mean tight binding
# FLI1 = target: T1, FLI1 (Homo sapiens, UniProt Q01543 1-452); settings: protein: recombinant; tags: N-terminal GST; dsDNA, one strand shown
# T1 sequence: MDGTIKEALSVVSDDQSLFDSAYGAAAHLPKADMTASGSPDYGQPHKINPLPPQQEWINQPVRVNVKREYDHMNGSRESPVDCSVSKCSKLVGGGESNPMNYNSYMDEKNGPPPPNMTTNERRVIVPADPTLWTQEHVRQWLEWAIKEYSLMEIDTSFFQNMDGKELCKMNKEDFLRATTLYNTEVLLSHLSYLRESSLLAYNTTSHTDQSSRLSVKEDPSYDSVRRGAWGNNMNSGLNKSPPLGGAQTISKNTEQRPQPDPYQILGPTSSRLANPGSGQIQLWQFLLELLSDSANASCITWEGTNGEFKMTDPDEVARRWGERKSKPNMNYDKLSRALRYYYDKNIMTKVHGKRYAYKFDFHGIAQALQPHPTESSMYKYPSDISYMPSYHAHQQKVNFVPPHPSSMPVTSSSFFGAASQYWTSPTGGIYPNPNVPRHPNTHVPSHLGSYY
# In short: (§1)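 Beads coated with glutathione captured GST-fused human transcription factors that had been expressed in yeast, and the factors were then given DNA barcodes and pooled with a tag-only sample. The pools were incubated with 200 nmole of a random double-stranded 16-mer DNA library in Tris/NaCl/DTT/glycerol buffer for 30 min at room temperature, washed, crosslinked with 0.1% formaldehyde and proximity-ligated with BsaI/T4 ligase at 37 °C for 1 h. PCR amplification and Illumina NextSeq500 sequencing came last. Binding signal is each hexamer's read frequency for a factor divided by its frequency for the tag-only sample.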
# ELK1 = target: T2, ELK1 (Homo sapiens, UniProt P19419 1-428); settings: protein: recombinant; tags: N-terminal GST; dsDNA, one strand shown
# T2 sequence: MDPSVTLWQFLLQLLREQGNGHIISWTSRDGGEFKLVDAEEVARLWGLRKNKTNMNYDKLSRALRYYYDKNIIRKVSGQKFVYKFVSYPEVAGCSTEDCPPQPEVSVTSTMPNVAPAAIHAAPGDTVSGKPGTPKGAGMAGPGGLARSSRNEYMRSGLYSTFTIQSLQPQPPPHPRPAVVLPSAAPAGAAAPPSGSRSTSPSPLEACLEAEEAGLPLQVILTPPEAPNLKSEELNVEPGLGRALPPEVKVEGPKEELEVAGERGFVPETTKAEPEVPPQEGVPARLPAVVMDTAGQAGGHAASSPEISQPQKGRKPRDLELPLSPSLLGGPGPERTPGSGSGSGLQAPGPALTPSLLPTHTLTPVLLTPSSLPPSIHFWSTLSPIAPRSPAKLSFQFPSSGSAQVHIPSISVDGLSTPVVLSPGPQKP
# In short: as §1
# GABPA = target: T3, GABPA (Homo sapiens, UniProt Q06546 1-454); settings: protein: recombinant; tags: N-terminal GST; dsDNA, one strand shown
# T3 sequence: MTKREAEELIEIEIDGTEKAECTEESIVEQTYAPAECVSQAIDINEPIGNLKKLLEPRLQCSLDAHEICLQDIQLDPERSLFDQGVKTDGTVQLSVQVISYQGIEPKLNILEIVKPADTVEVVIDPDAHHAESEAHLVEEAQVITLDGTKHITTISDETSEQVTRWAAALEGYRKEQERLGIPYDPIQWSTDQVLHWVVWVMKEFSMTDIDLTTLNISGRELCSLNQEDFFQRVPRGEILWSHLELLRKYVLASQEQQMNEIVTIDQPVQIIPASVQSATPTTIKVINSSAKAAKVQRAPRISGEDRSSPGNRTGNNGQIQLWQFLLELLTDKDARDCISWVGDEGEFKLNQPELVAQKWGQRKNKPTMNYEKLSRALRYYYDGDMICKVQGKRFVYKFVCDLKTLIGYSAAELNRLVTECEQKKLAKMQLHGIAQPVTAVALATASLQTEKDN
# In short: as §1
# ERG = target: T4, ERG (Homo sapiens, UniProt P11308 1-479); settings: protein: recombinant; tags: N-terminal GST; dsDNA, one strand shown
# T4 sequence: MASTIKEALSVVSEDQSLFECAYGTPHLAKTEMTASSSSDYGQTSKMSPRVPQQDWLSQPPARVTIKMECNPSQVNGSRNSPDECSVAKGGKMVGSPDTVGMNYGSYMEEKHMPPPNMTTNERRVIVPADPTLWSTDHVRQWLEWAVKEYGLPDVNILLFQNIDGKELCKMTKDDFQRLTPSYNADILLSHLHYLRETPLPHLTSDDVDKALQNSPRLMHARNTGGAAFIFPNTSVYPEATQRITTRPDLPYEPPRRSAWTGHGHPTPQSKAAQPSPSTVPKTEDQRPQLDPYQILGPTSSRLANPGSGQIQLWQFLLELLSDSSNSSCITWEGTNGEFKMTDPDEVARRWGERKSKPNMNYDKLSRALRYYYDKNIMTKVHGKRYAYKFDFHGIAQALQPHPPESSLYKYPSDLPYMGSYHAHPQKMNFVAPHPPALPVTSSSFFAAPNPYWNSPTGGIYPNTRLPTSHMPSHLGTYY
# In short: as §1
# ELF1 = ELF1 (Homo sapiens, UniProt P32519 1-619); settings: protein: recombinant; tags: N-terminal GST; dsDNA, one strand shown
# In short: as §1
# EHF = target: T5, EHF (Homo sapiens, UniProt Q9NZC4 1-300); settings: protein: recombinant; tags: N-terminal GST; dsDNA, one strand shown
# T5 sequence: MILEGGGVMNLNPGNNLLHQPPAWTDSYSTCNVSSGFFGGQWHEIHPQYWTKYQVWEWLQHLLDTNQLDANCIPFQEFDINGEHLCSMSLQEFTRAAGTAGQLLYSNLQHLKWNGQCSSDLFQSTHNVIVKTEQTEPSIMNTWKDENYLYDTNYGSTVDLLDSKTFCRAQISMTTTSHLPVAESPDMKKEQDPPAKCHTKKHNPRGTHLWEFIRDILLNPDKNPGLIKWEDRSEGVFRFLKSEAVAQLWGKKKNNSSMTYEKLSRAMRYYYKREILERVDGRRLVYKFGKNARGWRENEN
# In short: as §1
# SPI1 = SPI1 (Homo sapiens, UniProt P17947 1-270); settings: protein: recombinant; tags: N-terminal GST; dsDNA, one strand shown
# In short: as §1
# SPIB = SPIB (Homo sapiens, UniProt Q01892 1-262); settings: protein: recombinant; tags: N-terminal GST; dsDNA, one strand shown
# In short: as §1
# ELK3 = target: T6, ELK3 (Homo sapiens, UniProt P41970 1-407); settings: protein: recombinant; tags: N-terminal GST; dsDNA, one strand shown
# T6 sequence: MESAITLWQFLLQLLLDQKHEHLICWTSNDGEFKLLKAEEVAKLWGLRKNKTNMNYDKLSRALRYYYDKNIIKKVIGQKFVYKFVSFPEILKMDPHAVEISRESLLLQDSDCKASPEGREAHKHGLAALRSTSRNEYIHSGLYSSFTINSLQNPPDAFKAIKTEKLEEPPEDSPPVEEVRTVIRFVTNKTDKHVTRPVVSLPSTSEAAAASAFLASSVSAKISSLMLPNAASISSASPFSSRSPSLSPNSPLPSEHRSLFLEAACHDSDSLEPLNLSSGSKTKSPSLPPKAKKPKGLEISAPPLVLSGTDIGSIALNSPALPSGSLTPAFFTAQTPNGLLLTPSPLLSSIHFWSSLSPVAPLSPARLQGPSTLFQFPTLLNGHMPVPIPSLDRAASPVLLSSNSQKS
# In short: as §1
# FEV = target: T7, FEV (Homo sapiens, UniProt Q99581 1-238); settings: protein: recombinant; tags: N-terminal GST; dsDNA, one strand shown
# T7 sequence: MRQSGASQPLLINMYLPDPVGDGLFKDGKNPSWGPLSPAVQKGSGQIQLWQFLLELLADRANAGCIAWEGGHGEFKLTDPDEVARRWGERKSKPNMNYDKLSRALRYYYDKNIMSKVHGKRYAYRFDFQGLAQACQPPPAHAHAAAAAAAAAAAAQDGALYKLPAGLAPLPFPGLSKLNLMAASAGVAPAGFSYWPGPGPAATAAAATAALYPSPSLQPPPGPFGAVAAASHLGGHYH
# In short: as §1
# ETV5 = ETV5 (Homo sapiens, UniProt P41161 1-510); settings: protein: recombinant; tags: N-terminal GST; dsDNA, one strand shown
# In short: as §1
# HSF1 = HSF1 (Homo sapiens, UniProt Q00613 1-529); settings: protein: recombinant; tags: N-terminal GST; chain copies: 3; dsDNA, one strand shown
# In short: as §1
# SPIC = target: T8, SPIC (Homo sapiens, UniProt Q8N5J4 1-248); settings: protein: recombinant; tags: N-terminal GST; dsDNA, one strand shown
# T8 sequence: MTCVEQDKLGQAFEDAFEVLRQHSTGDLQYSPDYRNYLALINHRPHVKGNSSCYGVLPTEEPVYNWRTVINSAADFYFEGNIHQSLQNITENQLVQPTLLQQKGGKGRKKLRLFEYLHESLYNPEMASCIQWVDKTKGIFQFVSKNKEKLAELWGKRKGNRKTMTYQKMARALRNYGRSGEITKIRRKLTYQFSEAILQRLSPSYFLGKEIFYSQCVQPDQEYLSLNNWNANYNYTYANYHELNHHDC
# In short: as §1
# ELF4 = ELF4 (Homo sapiens, UniProt Q99607 1-663); settings: protein: recombinant; tags: N-terminal GST; dsDNA, one strand shown
# In short: as §1
# ELK4 = target: T9, ELK4 (Homo sapiens, UniProt P28324-2 1-405); settings: protein: recombinant; tags: N-terminal GST; dsDNA, one strand shown
# T9 sequence: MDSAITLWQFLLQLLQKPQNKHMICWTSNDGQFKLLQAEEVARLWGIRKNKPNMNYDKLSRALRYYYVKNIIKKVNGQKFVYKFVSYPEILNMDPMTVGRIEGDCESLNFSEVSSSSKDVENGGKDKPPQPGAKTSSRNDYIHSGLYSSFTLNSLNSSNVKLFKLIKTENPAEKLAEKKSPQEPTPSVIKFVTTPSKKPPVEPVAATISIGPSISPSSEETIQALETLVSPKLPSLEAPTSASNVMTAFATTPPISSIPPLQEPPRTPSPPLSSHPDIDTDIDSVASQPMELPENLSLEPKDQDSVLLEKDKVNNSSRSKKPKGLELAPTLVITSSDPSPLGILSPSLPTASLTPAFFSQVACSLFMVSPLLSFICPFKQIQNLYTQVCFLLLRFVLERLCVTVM
# In short: as §1
# ETV2 = target: T10, ETV2 (Homo sapiens, UniProt O00321 1-342); settings: protein: recombinant; tags: N-terminal GST; dsDNA, one strand shown
# T10 sequence: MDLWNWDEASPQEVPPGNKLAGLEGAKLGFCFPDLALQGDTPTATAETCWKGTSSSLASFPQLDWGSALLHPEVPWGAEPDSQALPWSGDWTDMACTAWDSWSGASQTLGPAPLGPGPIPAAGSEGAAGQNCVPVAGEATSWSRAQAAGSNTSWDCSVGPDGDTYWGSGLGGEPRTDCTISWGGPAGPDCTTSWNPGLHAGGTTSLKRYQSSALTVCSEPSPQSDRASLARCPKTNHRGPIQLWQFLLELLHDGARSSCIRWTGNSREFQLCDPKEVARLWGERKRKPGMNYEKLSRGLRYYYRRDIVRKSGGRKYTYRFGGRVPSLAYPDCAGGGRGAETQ
# In short: as §1
# ELF3 = target: T11, ELF3 (Homo sapiens, UniProt P78545 1-371); settings: protein: recombinant; tags: N-terminal GST; dsDNA, one strand shown
# T11 sequence: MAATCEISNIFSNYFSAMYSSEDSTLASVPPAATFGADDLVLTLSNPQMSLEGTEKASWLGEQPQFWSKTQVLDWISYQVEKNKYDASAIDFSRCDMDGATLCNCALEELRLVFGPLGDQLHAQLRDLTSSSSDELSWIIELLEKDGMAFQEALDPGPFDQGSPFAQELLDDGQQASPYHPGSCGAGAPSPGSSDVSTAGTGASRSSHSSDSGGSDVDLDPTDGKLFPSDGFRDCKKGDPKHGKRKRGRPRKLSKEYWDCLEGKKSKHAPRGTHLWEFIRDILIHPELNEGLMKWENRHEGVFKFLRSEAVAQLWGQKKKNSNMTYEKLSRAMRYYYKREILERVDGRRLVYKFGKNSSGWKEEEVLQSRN
# In short: as §1
# CRX = CRX (Homo sapiens, UniProt O43186 1-299); settings: protein: recombinant; tags: N-terminal GST; dsDNA, one strand shown
# In short: as §1
# ETV1 = ETV1 (Homo sapiens, UniProt P50549 1-477); settings: protein: recombinant; tags: N-terminal GST; dsDNA, one strand shown
# In short: as §1
# Sequence of CRX (O43186 whole entry): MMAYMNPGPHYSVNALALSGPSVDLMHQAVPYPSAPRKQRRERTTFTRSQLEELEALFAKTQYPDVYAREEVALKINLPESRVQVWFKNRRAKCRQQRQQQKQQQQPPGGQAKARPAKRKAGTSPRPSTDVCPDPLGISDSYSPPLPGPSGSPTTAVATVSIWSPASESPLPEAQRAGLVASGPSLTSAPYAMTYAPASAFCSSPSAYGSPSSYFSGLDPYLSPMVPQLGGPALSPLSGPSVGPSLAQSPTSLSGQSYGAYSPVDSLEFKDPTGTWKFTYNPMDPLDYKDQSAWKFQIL
# Sequence of HSF1 (Q00613 whole entry): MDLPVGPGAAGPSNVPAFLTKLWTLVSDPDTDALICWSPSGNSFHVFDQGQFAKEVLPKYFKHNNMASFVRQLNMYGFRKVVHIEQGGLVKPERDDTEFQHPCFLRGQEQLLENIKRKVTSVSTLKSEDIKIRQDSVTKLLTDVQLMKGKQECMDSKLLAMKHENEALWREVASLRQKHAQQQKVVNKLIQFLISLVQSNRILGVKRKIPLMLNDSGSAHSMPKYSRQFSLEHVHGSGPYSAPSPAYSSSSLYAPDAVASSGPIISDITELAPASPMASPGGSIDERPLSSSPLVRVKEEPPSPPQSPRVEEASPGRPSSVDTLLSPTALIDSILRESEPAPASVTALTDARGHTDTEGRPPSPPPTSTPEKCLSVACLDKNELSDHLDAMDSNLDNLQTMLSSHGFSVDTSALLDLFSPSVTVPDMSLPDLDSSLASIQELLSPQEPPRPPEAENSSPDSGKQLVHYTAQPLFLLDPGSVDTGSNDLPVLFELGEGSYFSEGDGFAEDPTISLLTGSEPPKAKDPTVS
# Sequence of SPIB (Q01892 whole entry): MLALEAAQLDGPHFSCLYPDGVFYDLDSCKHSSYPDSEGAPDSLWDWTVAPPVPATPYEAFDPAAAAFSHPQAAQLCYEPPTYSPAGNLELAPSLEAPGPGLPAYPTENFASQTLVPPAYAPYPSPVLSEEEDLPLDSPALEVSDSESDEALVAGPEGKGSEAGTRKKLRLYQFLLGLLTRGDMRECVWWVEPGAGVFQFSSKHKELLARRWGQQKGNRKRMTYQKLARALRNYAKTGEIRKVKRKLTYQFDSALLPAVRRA
# Sequence of ELF4 (Q99607 whole entry): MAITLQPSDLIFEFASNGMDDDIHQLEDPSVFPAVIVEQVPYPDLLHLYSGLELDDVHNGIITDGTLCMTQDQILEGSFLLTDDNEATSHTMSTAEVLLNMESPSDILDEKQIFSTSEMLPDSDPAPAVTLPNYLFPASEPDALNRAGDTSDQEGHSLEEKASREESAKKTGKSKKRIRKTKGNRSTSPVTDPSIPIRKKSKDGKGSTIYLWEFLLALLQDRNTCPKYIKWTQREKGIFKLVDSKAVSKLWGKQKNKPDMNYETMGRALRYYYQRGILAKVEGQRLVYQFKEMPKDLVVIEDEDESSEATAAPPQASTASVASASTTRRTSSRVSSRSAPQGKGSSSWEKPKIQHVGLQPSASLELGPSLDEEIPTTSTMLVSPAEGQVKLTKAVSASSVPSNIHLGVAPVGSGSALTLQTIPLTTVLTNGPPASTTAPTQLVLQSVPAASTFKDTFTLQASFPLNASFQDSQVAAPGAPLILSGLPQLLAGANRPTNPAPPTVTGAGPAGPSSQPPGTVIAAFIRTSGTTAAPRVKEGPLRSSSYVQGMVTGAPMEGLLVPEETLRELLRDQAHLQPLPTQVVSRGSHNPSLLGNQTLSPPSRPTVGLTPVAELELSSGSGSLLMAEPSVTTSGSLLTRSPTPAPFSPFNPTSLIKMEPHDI
# Sequence of ETV1 (P50549 whole entry): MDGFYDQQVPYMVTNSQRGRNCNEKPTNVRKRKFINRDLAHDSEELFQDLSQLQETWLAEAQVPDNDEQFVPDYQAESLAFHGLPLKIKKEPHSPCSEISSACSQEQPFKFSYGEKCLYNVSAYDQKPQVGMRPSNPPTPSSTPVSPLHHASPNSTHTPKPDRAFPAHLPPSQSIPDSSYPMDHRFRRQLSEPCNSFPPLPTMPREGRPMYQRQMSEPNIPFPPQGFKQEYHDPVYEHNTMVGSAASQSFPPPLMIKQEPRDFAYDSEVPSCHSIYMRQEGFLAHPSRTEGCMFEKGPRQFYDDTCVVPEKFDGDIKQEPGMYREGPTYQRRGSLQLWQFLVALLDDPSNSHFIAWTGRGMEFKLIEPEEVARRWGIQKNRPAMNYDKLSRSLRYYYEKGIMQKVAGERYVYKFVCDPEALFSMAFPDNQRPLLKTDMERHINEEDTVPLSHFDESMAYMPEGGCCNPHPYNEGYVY
# Sequence of ELF1 (P32519 whole entry): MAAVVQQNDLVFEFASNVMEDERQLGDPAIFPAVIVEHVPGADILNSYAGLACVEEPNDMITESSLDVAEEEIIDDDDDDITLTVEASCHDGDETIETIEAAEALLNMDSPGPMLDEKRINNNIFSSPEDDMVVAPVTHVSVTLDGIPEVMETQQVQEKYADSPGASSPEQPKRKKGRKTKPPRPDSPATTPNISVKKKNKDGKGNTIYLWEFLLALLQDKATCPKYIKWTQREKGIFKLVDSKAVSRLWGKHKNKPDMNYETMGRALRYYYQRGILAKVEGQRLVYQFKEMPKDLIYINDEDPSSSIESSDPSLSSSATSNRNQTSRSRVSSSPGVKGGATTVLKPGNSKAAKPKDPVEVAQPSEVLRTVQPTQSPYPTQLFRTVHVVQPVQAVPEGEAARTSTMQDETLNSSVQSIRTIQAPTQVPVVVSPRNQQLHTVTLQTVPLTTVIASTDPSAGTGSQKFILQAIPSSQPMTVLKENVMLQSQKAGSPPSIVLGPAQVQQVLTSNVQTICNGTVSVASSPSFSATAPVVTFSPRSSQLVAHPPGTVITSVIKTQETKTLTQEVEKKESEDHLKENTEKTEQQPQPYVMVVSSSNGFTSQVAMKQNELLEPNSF
# Sequence of ETV5 (P41161 whole entry): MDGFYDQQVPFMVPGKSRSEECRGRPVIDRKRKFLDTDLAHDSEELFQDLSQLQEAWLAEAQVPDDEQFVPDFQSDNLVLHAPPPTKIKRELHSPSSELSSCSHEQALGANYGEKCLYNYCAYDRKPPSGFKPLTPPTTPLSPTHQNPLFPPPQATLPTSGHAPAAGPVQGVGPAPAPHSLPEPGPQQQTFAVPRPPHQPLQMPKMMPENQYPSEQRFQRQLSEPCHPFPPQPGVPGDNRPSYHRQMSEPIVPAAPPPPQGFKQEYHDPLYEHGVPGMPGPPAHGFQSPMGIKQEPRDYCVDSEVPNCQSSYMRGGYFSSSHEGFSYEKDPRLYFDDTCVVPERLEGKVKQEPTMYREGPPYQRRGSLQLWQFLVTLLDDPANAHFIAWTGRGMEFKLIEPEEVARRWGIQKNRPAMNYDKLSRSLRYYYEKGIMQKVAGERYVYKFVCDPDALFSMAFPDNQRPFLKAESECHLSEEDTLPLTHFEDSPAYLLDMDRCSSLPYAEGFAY
sequence,measurement,setting,value
TCCTAA,binding signal,FLI1,"1.63 fold enrichment (6-mer frequency, TF over GST control)"
same,binding signal,ELK1,"1.34 fold enrichment (6-mer frequency, TF over GST control)"
same,binding signal,GABPA,"1.41 fold enrichment (6-mer frequency, TF over GST control)"
same,binding signal,ERG,"1.58 fold enrichment (6-mer frequency, TF over GST control)"
same,binding signal,ELF1,"1.49 fold enrichment (6-mer frequency, TF over GST control)"
same,binding signal,EHF,"1.27 fold enrichment (6-mer frequency, TF over GST control)"
same,binding signal,SPI1,"1.43 fold enrichment (6-mer frequency, TF over GST control)"
same,binding signal,SPIB,"1.49 fold enrichment (6-mer frequency, TF over GST control)"
same,binding signal,ELK3,"1.43 fold enrichment (6-mer frequency, TF over GST control)"
same,binding signal,FEV,"1.41 fold enrichment (6-mer frequency, TF over GST control)"
same,binding signal,ETV5,"1.4 fold enrichment (6-mer frequency, TF over GST control)"
same,binding signal,HSF1,"1.66 fold enrichment (6-mer frequency, TF over GST control)"
same,binding signal,SPIC,"1.38 fold enrichment (6-mer frequency, TF over GST control)"
same,binding signal,ELF4,"1.44 fold enrichment (6-mer frequency, TF over GST control)"
same,binding signal,ELK4,"1.39 fold enrichment (6-mer frequency, TF over GST control)"
same,binding signal,ETV2,"1.47 fold enrichment (6-mer frequency, TF over GST control)"
same,binding signal,ELF3,"1.57 fold enrichment (6-mer frequency, TF over GST control)"
same,binding signal,CRX,"2.09 fold enrichment (6-mer frequency, TF over GST control)"
same,binding signal,ETV1,"1.32 fold enrichment (6-mer frequency, TF over GST control)"
